Assay results reported in the supplement of paper PMC3334620.
In all, about 33,000 sequences were measured (“E-score (-0.5 to 0.5)”: median about -0.035, highest 2% from about 0.35 on). For the sample, the highest values were picked, then their nearest neighbours and some sequences at random.

Each sequence was assayed against T1, Pdr3 (UniProt P33200) (assay: PBM E-score (8-mer binding enrichment) (E-score (-0.5 to 0.5)); higher = stronger / more preferred TF binding). Conditions: protein concentration: 200 nM; construct: GST-full length.
T1 sequence: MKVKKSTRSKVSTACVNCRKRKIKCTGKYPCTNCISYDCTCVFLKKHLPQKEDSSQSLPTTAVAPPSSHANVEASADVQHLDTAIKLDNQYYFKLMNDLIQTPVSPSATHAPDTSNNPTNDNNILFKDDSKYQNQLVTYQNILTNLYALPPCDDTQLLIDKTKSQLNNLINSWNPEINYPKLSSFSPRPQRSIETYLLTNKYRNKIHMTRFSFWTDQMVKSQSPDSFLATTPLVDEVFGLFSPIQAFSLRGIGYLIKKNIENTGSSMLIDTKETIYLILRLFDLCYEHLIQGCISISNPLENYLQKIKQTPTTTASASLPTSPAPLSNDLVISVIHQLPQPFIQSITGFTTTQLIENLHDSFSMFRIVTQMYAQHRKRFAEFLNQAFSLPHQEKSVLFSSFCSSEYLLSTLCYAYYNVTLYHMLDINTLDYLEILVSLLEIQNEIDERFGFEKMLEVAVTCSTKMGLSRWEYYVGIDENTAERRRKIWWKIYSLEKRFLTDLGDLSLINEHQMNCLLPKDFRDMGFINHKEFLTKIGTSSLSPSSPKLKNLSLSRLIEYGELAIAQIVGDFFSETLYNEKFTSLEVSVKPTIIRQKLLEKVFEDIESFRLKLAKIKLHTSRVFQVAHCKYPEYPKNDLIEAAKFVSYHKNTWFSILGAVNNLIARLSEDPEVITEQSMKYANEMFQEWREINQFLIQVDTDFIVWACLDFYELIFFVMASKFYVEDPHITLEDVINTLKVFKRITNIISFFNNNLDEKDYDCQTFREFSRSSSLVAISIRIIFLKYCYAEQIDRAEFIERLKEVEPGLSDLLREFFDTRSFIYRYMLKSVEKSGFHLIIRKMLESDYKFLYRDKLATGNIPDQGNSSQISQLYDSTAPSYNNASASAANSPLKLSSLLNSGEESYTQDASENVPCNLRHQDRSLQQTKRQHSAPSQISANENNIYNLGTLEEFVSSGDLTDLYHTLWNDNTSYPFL
How it was run: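 GST-tagged yeast TFs (full-length or DNA-binding domain) were made by PURExpress in vitro transcription/translation and applied at about 100-200 nM to universal all-10-mer Agilent arrays. The arrays were made double-stranded by primer extension, on fresh or once-stripped slides. Bound protein was detected with fluorescent anti-GST, and scans were normalised with masliner. Each ungapped eight-base word, pooled with its reverse complement, received an E-score (modified Wilcoxon-Mann-Whitney statistic) from the Universal PBM Analysis Suite.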

Compared with AAGACTAC, ACGTTCCT is higher in “PBM E-score” value: -0.188 for the first, 0.0124 for the second.

First: ACGTTCCA
Second: CCGTTCCG
The “PBM E-score” value of the first is lower: 0.0623 for the first, 0.477 for the second.

Going from AGGTTCCG to ACGTTCCG, the “PBM E-score” value falls from 0.478 to 0.445.

First: ATGTTCCC
Second: AGGTTCCA
The “PBM E-score” value of the first is higher: 0.153 for the first, -0.018 for the second.

Compared with CCGTTCCA, ATGTTCCA is lower in “PBM E-score” value: 0.207 for the first, 0.0325 for the second.

Going from AGGTTCCC to ATGTTCCG, the “PBM E-score” value rises from -0.0087 to 0.48.

Compared with CCGTTCCC, GCAGGGAA is lower in “PBM E-score” value: 0.253 for the first, 0.0453 for the second.

First: GAATAGGA
Second: ACCGGTTG
The “PBM E-score” value of the first is lower: 0.0694 for the first, 0.208 for the second.

First: AGCATTTG
Second: CGAGAGGC
The “PBM E-score” value of the first is higher: -0.0766 for the first, -0.119 for the second.

Compared with GCGAGAGA, CAGTCTTC is higher in “PBM E-score” value: -0.148 for the first, -0.147 for the second.

Compared with AAACTTAG, CTTGACAC is lower in “PBM E-score” value: -0.216 for the first, -0.222 for the second.

Compared with CAGGGCTA, ACTAGTAC is higher in “PBM E-score” value: -0.258 for the first, -0.105 for the second.

Going from ACGAATAT to CATGCCGA, the “PBM E-score” value rises from 0.0203 to 0.248.

First: CATGCCGG
Second: AATGCCGG
The “PBM E-score” value of the first is higher: 0.36 for the first, 0.308 for the second.

First: CATGCCGC
Second: AATGCCGA
The “PBM E-score” value of the first is higher: 0.345 for the first, 0.219 for the second.

First: AATGCCGT
Second: ATCCTTGG
The “PBM E-score” value of the first is higher: 0.36 for the first, -0.0819 for the second.

Compared with CGCCGACC, AGAGTAGC is lower in “PBM E-score” value: 0.135 for the first, -0.228 for the second.

First: CCCGCAGG
Second: CAGGAAAA
The “PBM E-score” value of the first is higher: 0.142 for the first, 0.0238 for the second.

Going from CGGGAAAG to AGGGAAAG, the “PBM E-score” value falls from 0.281 to -0.106.

First: CAGGAAAG
Second: CCGGAAAA
The “PBM E-score” value of the first is lower: -0.278 for the first, 0.44 for the second.

Going from CTGGAAAA to CGGGAAAC, the “PBM E-score” value rises from 0.144 to 0.309.

First: ACGGAAAG
Second: CCGGAAAG
The “PBM E-score” value of the first is higher: 0.44 for the first, 0.414 for the second.

Going from CCGGAAAC to ATGGAAAG, the “PBM E-score” value falls from 0.447 to 0.0226.

Compared with CAGGAAAC, CAGTCCCG is higher in “PBM E-score” value: -0.0475 for the first, 0.273 for the second.

Compared with AGTTGACG, CGAACTTA is higher in “PBM E-score” value: -0.0734 for the first, 0.0051 for the second.

First: CTTAGGGA
Second: GGCTAACA
The “PBM E-score” value of the first is lower: -0.353 for the first, -0.132 for the second.

Going from ATAGGAGA to CAGTTACC, the “PBM E-score” value rises from -0.363 to -0.0312.

Going from AACGGATT to GACGGATA, the “PBM E-score” value falls from 0.334 to 0.251.

First: AACGGATG
Second: AACGGATA
The “PBM E-score” value of the first is lower: 0.283 for the first, 0.417 for the second.

Going from AACGGATC to GACGGATC, the “PBM E-score” value falls from 0.367 to 0.313.

Going from CACGGATG to CACGGATC, the “PBM E-score” value rises from 0.284 to 0.395.

Going from CAAGGATC to TACGGATA, the “PBM E-score” value rises from -0.0745 to 0.224.

First: AACAGATC
Second: CACGGATA
The “PBM E-score” value of the first is lower: -0.0307 for the first, 0.373 for the second.

Going from AGAACTCA to ACAACTTC, the “PBM E-score” value rises from 0.00923 to 0.167.

First: CAGTGAGG
Second: GACCTAGA
The “PBM E-score” value of the first is lower: -0.309 for the first, -0.115 for the second.

First: CCAGCAAC
Second: GCAGCTCC
The “PBM E-score” value of the first is lower: -0.00856 for the first, 0.144 for the second.

First: AAGGGTCC
Second: GAACGGCA
The “PBM E-score” value of the first is lower: 0.205 for the first, 0.256 for the second.

First: AAACGGAT
Second: AAACGGAC
The “PBM E-score” value of the first is higher: 0.377 for the first, 0.189 for the second.

Compared with AAACGGTA, GAACGGAC is higher in “PBM E-score” value: 0.172 for the first, 0.259 for the second.

First: CAACGGAC
Second: CAACGGAG
The “PBM E-score” value of the first is lower: 0.261 for the first, 0.307 for the second.

First: AAACGGGA
Second: GAACGGAA
The “PBM E-score” value of the first is lower: 0.352 for the first, 0.469 for the second.

Going from CAACGGAA to AAACGGAG, the “PBM E-score” value falls from 0.47 to 0.184.

Compared with AAACGGAA, CGCTACCG is lower in “PBM E-score” value: 0.469 for the first, 0.141 for the second.

Compared with CCCTAAGA, CTTGCGGA is higher in “PBM E-score” value: -0.243 for the first, 0.137 for the second.

Going from CAGGCGGG to CCGAGAAG, the “PBM E-score” value rises from 0.0666 to 0.183.

Going from TCCACGAA to TAACGGTA, the “PBM E-score” value rises from -0.0449 to 0.0452.

First: TAACGGAA
Second: TAACGGGA
The “PBM E-score” value of the first is higher: 0.453 for the first, 0.237 for the second.

First: CACAGAAA
Second: CGGCCGGC
The “PBM E-score” value of the first is lower: 0.0151 for the first, 0.371 for the second.

First: GGGCCGGA
Second: AGGCCGGC
The “PBM E-score” value of the first is higher: 0.318 for the first, 0.291 for the second.

First: AGGCCGGA
Second: CGGCCGGA
The “PBM E-score” value of the first is lower: 0.256 for the first, 0.396 for the second.

Going from CGGCCGAC to CGCATGAG, the “PBM E-score” value falls from 0.315 to -0.164.

Going from CATGATTA to CACGGAGC, the “PBM E-score” value rises from 0.0563 to 0.374.

Going from CACGGAGA to TACGGAGA, the “PBM E-score” value falls from 0.372 to 0.178.

First: CACGGAGG
Second: GACGGAGC
The “PBM E-score” value of the first is higher: 0.26 for the first, 0.213 for the second.

Going from GACGGAGA to AAGATTGG, the “PBM E-score” value falls from 0.322 to 0.014.

Going from GTGGTTCA to ACTTAACC, the “PBM E-score” value falls from 0.0321 to -0.166.

Compared with ATCACCCG, CCACCCGG is higher in “PBM E-score” value: 0.358 for the first, 0.359 for the second.

First: TACCCGGA
Second: ACACCCGG
The “PBM E-score” value of the first is higher: 0.381 for the first, 0.291 for the second.

Going from CACCCCGG to ATCACCCA, the “PBM E-score” value falls from 0.236 to -0.0491.

First: ATCACCCC
Second: TACCCGTA
The “PBM E-score” value of the first is higher: 0.0523 for the first, 0.0329 for the second.

Compared with CACCCGAG, TACCCGAA is lower in “PBM E-score” value: 0.204 for the first, 0.198 for the second.

First: CACCCGGG
Second: CCACCCGA
The “PBM E-score” value of the first is higher: 0.398 for the first, 0.216 for the second.

Going from CCCATCCC to AAGTGGAA, the “PBM E-score” value falls from 0.133 to -0.0995.

First: AGGGCGGG
Second: ACCTCCTA
The “PBM E-score” value of the first is higher: 0.25 for the first, -0.192 for the second.

Going from ACGGCCTA to AACAGGGT, the “PBM E-score” value falls from 0.131 to -0.0562.

Compared with CGGGGTAA, GGCAAACC is lower in “PBM E-score” value: 0.267 for the first, -0.147 for the second.

Going from GACGTATC to GACCCGGA, the “PBM E-score” value rises from -0.0675 to 0.369.

Going from AACCCGGC to CACCCGGA, the “PBM E-score” value rises from 0.289 to 0.412.

Compared with AACCCGGA, ACCCCGGA is lower in “PBM E-score” value: 0.384 for the first, 0.352 for the second.

First: CACCCGGC
Second: CCCACCCC
The “PBM E-score” value of the first is higher: 0.234 for the first, 0.198 for the second.

Going from GACCCGGC to GACCCCGA, the “PBM E-score” value falls from 0.294 to 0.109.

Compared with CACCCGTA, CCCACCCA is lower in “PBM E-score” value: 0.151 for the first, 0.073 for the second.

Going from CCCACCCG to AATAGCGT, the “PBM E-score” value falls from 0.387 to 0.0358.

First: CGCAAATA
Second: TACACGTA
The “PBM E-score” value of the first is higher: 0.125 for the first, -0.168 for the second.

First: AAGATTGA
Second: CTCGCCCA
The “PBM E-score” value of the first is lower: -0.131 for the first, -0.0292 for the second.

Going from CGTGCGCA to AGTCAAAA, the “PBM E-score” value rises from -0.111 to -0.104.

Going from AGGAGCGA to CGGAGCGA, the “PBM E-score” value rises from -0.199 to 0.378.

First: ACGAGCCG
Second: CGGAGCCC
The “PBM E-score” value of the first is lower: 0.134 for the first, 0.208 for the second.

Going from CGGAGCGC to CCGAGCCA, the “PBM E-score” value rises from 0.266 to 0.295.

Going from CCGAGCCG to CGGAGCAC, the “PBM E-score” value falls from 0.359 to 0.297.

Going from CGGAGCAA to AGGAGCCG, the “PBM E-score” value falls from 0.338 to 0.0342.

Compared with CGGAGCAG, CGGAGCCG is lower in “PBM E-score” value: 0.403 for the first, 0.369 for the second.

Going from AGCATCGA to ACATATCT, the “PBM E-score” value rises from -0.0594 to 0.0252.

First: CGCTGTAG
Second: ATGTGGTA
The “PBM E-score” value of the first is higher: -0.00377 for the first, -0.0392 for the second.

Going from AGCGAACG to GTAACCGA, the “PBM E-score” value rises from -0.134 to 0.0824.

Going from CGTGATTA to GAGTACTC, the “PBM E-score” value rises from 0.0343 to 0.0872.
